Data reported in PubChem BioAssay (Tox21).
Results filed as inconclusive are left out. Unmarked numbers belong to inactive results. Active and inactive are the calls of the source. Unless noted, calls follow the shape of the dose curve; as a rule, active = well fitted cell-killing curve with a large enough effect in the repeat runs (not every such curve was filed as active); inconclusive = weak or mixed curves, or effect the other way; inactive = no such curve, though single readings can be large or run the other way.

Tested on: not listed separately
Test: qHTS assay to identify small molecule antagonists of the estrogen related receptor signaling pathway with the pleiotropic PPARgamma coactivator (PGC) from Tox21 10K library - cell viability counter screen (AID 1224840); also: nearly all actives have a fitted effect of over 40% in size
Details: PGC/ERR reporter cells viability, CellTiter-Fluor, 17.5 h; series mostly up to 92.4 µM; viability change, negative = cytotoxic: at the top concentration
Outline: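 Fluorescence read-out of CellTiter-Fluor viability reagent, added after cells had been exposed to compound in DMSO for 17.5 h at 37 C; 30 min development at 37 C/5% CO2. Cells: PGC/ERR line, 2,000/well.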
% is scaled to controls: 0 for no effect and ±100 for the full control effect.

Row | Compound | viability change, negative = cytotoxic
1 | CCN(CC)c1nc(C)cc(OP(=S)(OC)OC)n1 | -3.32%
2 | C#C[C@]1(O)C=C[C@H]2[C@@H]3CCC4=CC(=O)CC[C@@H]4[C@H]3CC[C@@]21CC | -4.46% [at 42.5 µM]
3 | ClC(Cl)C(Cl)Cl | -0.368%
4 | CC(CC(C#N)(c1ccccc1)c1ccccc1)N(C)C (stereo unspecified) | -13.6%
5 | CN(C)CCc1ccc(O)cc1 | 1.32% [at 42.5 µM]
6 | C(CCOCC1CO1)COCC1CO1 (stereo unspecified) | 4.3%
7 | CCCCC(=O)Cl | -1.54%
8 | CCCCOC(=O)c1ccccc1N | -25.5%
9 | Cc1ncc(CNC(=O)N(CCCl)N=O)c(N)n1 | 11.9% [at 42.5 µM]
10 | CCCCCCI | 3.5%
11 | ClCCOCOCCCl | -3.19%
12 | ClCC(Cl)Cl | 3.95%
13 | CSc1nc(N=[N+]=[N-])nc(NC(C)C)n1 | 4.44%
14 | O=C1OC(c2ccc(O)c(S(=O)(=O)O)c2)(c2ccc(O)c(S(=O)(=O)O)c2)c2c(Br)c(Br)c(Br)c(Br)c21 | 9.27% [at 42.5 µM]
15 | Nc1c(Br)cc([N+](=O)[O-])cc1[N+](=O)[O-] | -19.1%
16 | CCC(C)n1c(=O)[nH]c(C)c(Br)c1=O (stereo unspecified) | 0.989%
17 | CC(C)(C)NCC(O)c1cc(Cl)c(N)c(Cl)c1 (stereo unspecified) | -21.1% [at 42.5 µM]
18 | COC(=O)c1c(C(F)F)nc(C(F)(F)F)c(C2=NCCS2)c1CC(C)C | 0.186%
19 | C1CCC(C2CCCCC2)CC1 | -8.94%
20 | Cc1nnc2n1-c1sc(CCC(=O)N3CCOCC3)cc1C(c1ccccc1Cl)=NC2 | 8.26% [at 42.5 µM]
21 | c1coc(-c2nc3ccccc3[nH]2)c1 | 12%
22 | Cc1ncsc1CCCl | 9.35% [at 42.5 µM]
23 | OCCSCSCCO | 12.3%
24 | CNCC(=O)c1ccc(O)c(O)c1 | -1.12% [at 42.5 µM]
25 | CCCCCCBr | 0.485%
26 | O=C(CCCN1CCC(n2c(=O)[nH]c3ccccc32)CC1)c1ccc(F)cc1 | -5.47% [at 42.5 µM]
27 | CC1(C(=O)Nc2ccc(O)c(Cl)c2Cl)CCCCC1 | -23.4%
28 | C=CC1CC=CCC1 (stereo unspecified) | 1.79%
29 | CCOC(=O)C1(c2ccccc2)CCN(CCc2ccc(N)cc2)CC1 | -5.26% [at 42.5 µM]

Tested on: not listed separately
Test: qHTS assay to identify small molecule antagonists of the estrogen related receptor signaling pathway with the pleiotropic PPARgamma coactivator (PGC) from Tox21 10K library (AID 1224841; call rule not given here; also: actives are mostly falling curves and most rising ones were filed inactive; nearly all actives have a fitted effect of over 50% in size)
Details: PGC/ERR reporter cell line, ONE-Glo luciferase, 18 h; series mostly up to 92.4 µM; activity, negative = inhibition: at the top concentration
Outline: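 Luminescence read-out (One-Glo luciferase reagent, 30 min at room temperature) from PGC/ERR cells exposed to DMSO-dissolved test compounds for 18 h at 37 C; cells, 2,000 per well, had been preincubated 6 h before compound transfer.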

Row | Compound | activity, negative = inhibition
30 | CN(C)CCc1ccc(O)cc1 | 14.4% [at 42.5 µM]
31 | CCCCC(=O)Cl | -1.03%
32 | ClCCOCOCCCl | 6.51%
33 | Nc1c(Br)cc([N+](=O)[O-])cc1[N+](=O)[O-] | -1.39%
34 | CCC(C)n1c(=O)[nH]c(C)c(Br)c1=O (stereo unspecified) | 0.498%
35 | CC(C)(C)NCC(O)c1cc(Cl)c(N)c(Cl)c1 (stereo unspecified) | 14.9% [at 42.5 µM]
36 | COC(=O)c1c(C(F)F)nc(C(F)(F)F)c(C2=NCCS2)c1CC(C)C | -0.49%
37 | C1CCC(C2CCCCC2)CC1 | -3.2%
38 | Cc1nnc2n1-c1sc(CCC(=O)N3CCOCC3)cc1C(c1ccccc1Cl)=NC2 | 11.6% [at 42.5 µM]
39 | CC1CCC(=O)O1 (stereo unspecified) | 1.35%
40 | CCc1cc2c(s1)-n1c(C)nnc1CN=C2c1ccccc1Cl | 19.7% [at 42.5 µM]
41 | N#Cc1c(Cl)cccc1Cl | 10.9%

Tested on: not listed separately
Test: qHTS assay to identify small molecule agonists of the estrogen related receptor signaling pathway with the pleiotropic PPARgamma coactivator (PGC) from Tox21 10K library (AID 1224842; active = well fitted activation curve with a large enough effect in the repeat runs; also: nearly all actives have a fitted effect of over 15% in size)
Details: PGC/ERR reporter cell line, luciferase ONE-Glo, 18 h; series mostly up to 92.4 µM; activation: at the top concentration
Outline: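 Luminescence from One-Glo (30 min, room temperature) measured after PGC/ERR cells had 18 h at 37 C with pinned compound (23 nL in DMSO). Cells had been seeded at 2,000 per well and pre-incubated 6 h.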

Row | Compound | activation
42 | CN(C)CCc1ccc(O)cc1 | 4.16% [at 42.5 µM]
43 | CCCCC(=O)Cl | -0.335%
44 | CCCCCCI | -2.01%
45 | ClCCOCOCCCl | -0.388%
46 | Nc1c(Br)cc([N+](=O)[O-])cc1[N+](=O)[O-] | -0.454%
47 | CCC(C)n1c(=O)[nH]c(C)c(Br)c1=O (stereo unspecified) | 0.179%
48 | CC(C)(C)NCC(O)c1cc(Cl)c(N)c(Cl)c1 (stereo unspecified) | 4.55% [at 42.5 µM]
49 | COC(=O)c1c(C(F)F)nc(C(F)(F)F)c(C2=NCCS2)c1CC(C)C | -0.195%
50 | C1CCC(C2CCCCC2)CC1 | -0.984%
51 | Cc1nnc2n1-c1sc(CCC(=O)N3CCOCC3)cc1C(c1ccccc1Cl)=NC2 | 3.25% [at 42.5 µM]
52 | CC1CCC(=O)O1 (stereo unspecified) | 0.455%
53 | CCc1cc2c(s1)-n1c(C)nnc1CN=C2c1ccccc1Cl | 5.62% [at 42.5 µM]
54 | N#Cc1c(Cl)cccc1Cl | 4.08%
55 | CCCCCCBr | -3.61%
56 | CC1(C(=O)Nc2ccc(O)c(Cl)c2Cl)CCCCC1 | -10.8%
57 | CCOC(=O)C1(c2ccccc2)CCN(CCc2ccc(N)cc2)CC1 | -8.7% [at 42.5 µM]

Target: Thyrotropin receptor (Homo sapiens) (UniProt P16473)
Sequence (P16473 whole entry, looked up): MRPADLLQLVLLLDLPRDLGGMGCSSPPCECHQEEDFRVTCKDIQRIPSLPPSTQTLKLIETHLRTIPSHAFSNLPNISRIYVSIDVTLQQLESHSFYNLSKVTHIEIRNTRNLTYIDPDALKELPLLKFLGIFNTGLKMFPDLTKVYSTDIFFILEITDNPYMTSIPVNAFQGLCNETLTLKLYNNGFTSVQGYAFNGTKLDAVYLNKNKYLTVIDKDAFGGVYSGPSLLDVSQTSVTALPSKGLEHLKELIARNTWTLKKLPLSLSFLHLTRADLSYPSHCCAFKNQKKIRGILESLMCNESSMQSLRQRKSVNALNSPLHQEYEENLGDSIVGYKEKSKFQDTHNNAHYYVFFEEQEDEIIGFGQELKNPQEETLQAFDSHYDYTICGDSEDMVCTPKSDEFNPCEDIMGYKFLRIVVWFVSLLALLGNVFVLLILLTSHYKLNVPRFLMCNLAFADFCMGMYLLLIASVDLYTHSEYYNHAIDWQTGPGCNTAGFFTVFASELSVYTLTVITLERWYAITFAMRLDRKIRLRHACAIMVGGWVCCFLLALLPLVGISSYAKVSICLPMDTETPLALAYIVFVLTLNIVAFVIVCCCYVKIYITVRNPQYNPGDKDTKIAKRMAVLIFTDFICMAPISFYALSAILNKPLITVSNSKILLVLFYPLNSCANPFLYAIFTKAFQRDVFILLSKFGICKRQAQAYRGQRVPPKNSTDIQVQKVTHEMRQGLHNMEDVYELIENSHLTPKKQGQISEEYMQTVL
Test: qHTS assay to identify small molecule agonists of the thyroid stimulating hormone receptor (TSHR) signaling pathway (AID 1224843; calls by dose curve; also: nearly all actives have a fitted effect of over 45% in size; also: potency is read from the fitted curve at half-maximal effect)
Details: TSHR-HEK293 cells, cAMP HTRF, agonist mode, 30 min; series mostly up to 92.4 µM; activation: at the top concentration
Outline: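 A cell-based cAMP HTRF format was run in TSHR-transfected HEK293 cells, 800 per well. Treatment: 30 min, room temperature. Detection: 1 h with labelled cAMP and anti-cAMP cryptate. Concentration-response over 15 points, three replicates.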

Row | Compound | activation | Potency
58 | CCN(CC)c1nc(C)cc(OP(=S)(OC)OC)n1 | -21.1% | 
59 | O=P(O)(Oc1ccccc1)Oc1ccccc1 | 0.156% | 
60 | CC(CC(C#N)(c1ccccc1)c1ccccc1)N(C)C (stereo unspecified) | -6.85% | 
61 | CN(C)CCc1ccc(O)cc1 | -1.73% [at 42.5 µM] | 
62 | C(CCOCC1CO1)COCC1CO1 (stereo unspecified) | 25.3% | 
63 | CCCCC(=O)Cl | 10.3% | 
64 | Cc1ncc(CNC(=O)N(CCCl)N=O)c(N)n1 | 4.3% [at 42.5 µM] | 
65 | ClCCOCOCCCl | -0.995% | 
66 | ClCC(Cl)Cl | -14% | 
67 | CSc1nc(N=[N+]=[N-])nc(NC(C)C)n1 | -24.9% | 
68 | O=C1OC(c2ccc(O)c(S(=O)(=O)O)c2)(c2ccc(O)c(S(=O)(=O)O)c2)c2c(Br)c(Br)c(Br)c(Br)c21 | -3.01% [at 42.5 µM] | 
69 | Nc1c(Br)cc([N+](=O)[O-])cc1[N+](=O)[O-] | -0.5% | 
70 | c1cc2c(c(N3CCNCC3)c1)OCCO2 | 5.69% [at 42.5 µM] | 
71 | CCC(C)n1c(=O)[nH]c(C)c(Br)c1=O (stereo unspecified) | -4.04% | 
72 | CC(C)(C)NCC(O)c1cc(Cl)c(N)c(Cl)c1 (stereo unspecified) |  | 2.1 nM (active)
73 | COC(=O)c1c(C(F)F)nc(C(F)(F)F)c(C2=NCCS2)c1CC(C)C | 0.048% | 
74 | C1CCC(C2CCCCC2)CC1 | 7.71% | 
75 | Cc1nnc2n1-c1sc(CCC(=O)N3CCOCC3)cc1C(c1ccccc1Cl)=NC2 | -1.32% [at 42.5 µM] | 
76 | c1coc(-c2nc3ccccc3[nH]2)c1 | -7.06% | 
77 | Cc1ncsc1CCCl | 0.356% [at 42.5 µM] | 
78 | CC1CCC(=O)O1 (stereo unspecified) | -5.78% | 
79 | OCCSCSCCO | 1.91% | 
80 | OC(Cn1cncn1)(c1ccc(F)cc1)c1ccccc1F (stereo unspecified) | -9.2% | 
81 | CNCC(=O)c1ccc(O)c(O)c1 |  | 2370 nM (active)
82 | COc1ncc(F)c2nc(S(=O)(=O)Nc3c(F)cccc3F)nn12 | -14.6% [at 42.5 µM] | 
83 | CCCCCCBr | 0.683% | 
84 | O=C(CCCN1CCC(n2c(=O)[nH]c3ccccc32)CC1)c1ccc(F)cc1 | -2.51% [at 42.5 µM] | 
85 | C=CC1CC=CCC1 (stereo unspecified) | -2.12% | 
86 | CCOC(=O)C1(c2ccccc2)CCN(CCc2ccc(N)cc2)CC1 | 5.83% [at 42.5 µM] | 
